We go through 40 molecules from PubChem BioAssay (NCATS).

Results filed as inconclusive are left out. Unmarked numbers belong to inactive results. Activity calls are given as the source filed them. The call rests on the fitted dose curve; in most records, active means well fitted inhibition curve with a large enough effect; inconclusive means small, poorly fitted or top-dose-only effect; inactive means no such curve, though single readings can be large or run the other way.
Potency means the concentration at half of the fitted maximal effect.

The experiment in a line: BET inhibitor-based combinations targeting novel dependencies in MECOM-rearranged (r) AML: HNT-34 cell line (AID 2202234). Further: nearly all actives have a fitted effect of over 35% in size.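 On viability (% of control): plate controls were vehicle wells for no effect and cell-free wells for full effect.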 The following applies: HNT-34 AML viability, CellTiter-Glo luminescence, 48 h; series mostly up to 46 µM; viability (% of control): at the top concentration. From the text:
Ecotropic viral insertion site 1 (EVI1) is located on chromosome 3q26.2 as part of the MECOM (MDS and EVI1 complex) locus. Under normal hematopoiesis, EVI1 is a regulator of hematopoietic stem cell maintenance and self-renewal and EVI1 levels decrease as the cells differentiate. In approximately 5-10% of de novo acute myeloid leukemia (AML) EVI1 is aberrantly expressed, including Chromosomal inv(3)(q21;q26.2) or t(3;3)(q21;q26.2) alterations (MECOM-r) that account for about 50% of AML with EVI1 overexpression 31. AMLs with high levels of EVI1 have a poor prognosis and an overall survival time averaging between 10-14 months. EVI1 overexpression confers resistance in leukemia cells, highlighting the need to develop new targeted therapies for EVI1 overexpressing AMLs. Here, we performed an unbiased chemical drug screening by evaluating the single agent activity of a collection of 2,480 oncology-focused, approved and investigational drugs (NCATS Mechanism Interrogation Plates, MIPE v5.0) against a panel of seven AML cell lines. These included four MECOM-r cell-lines (AML-191, AML-194, UCSD-AML1 and HNT-34) and three non-MECOM-r AMLs (MV4-11, OCI-AML3 and SET-2). Exploiting the mechanistic redundancy built in the library, we identified target-level sensitivities in MECOM-r AML cells and relative activity as compared to other AML subtypes.
A collection of 2480 mechanistically annotated dugs (MIPE v5.0) was used to screen four 3q26.2 rearranged AML cell lines and three non-3q26.2 rearranged AML cell lines. This library purposely exploits redundancy by including multiple inhibitors of key onco-targets, while simultaneously encompassing mechanistic diversity, targeting more than 800 distinct mechanisms of action. Briefly, cells were seeded in 5 uL of growth media using a Multidrop Combi dispenser into 1536 well white polystyrene tissue culture treated plates (Corning) at a density of 500cells/well. For each cell-line, for each of the 2480 drugs in MIPE v5.0 library, an 11-point dose curve was generated via a 1536 pin-tool. Plates were incubated for 48 hr at standard incubator conditions, covered by a stainless steel gasketed lid to prevent evaporation. Cell viability was determined by luminescence based, Cell Titer Glo assay (Promega). In detail, 3 uL of Cell Titer Glo were added to each well and plates were incubated at room temperature for 15 min with a stainless-steel lid in place. Luminescence readings were taken using a Viewlux (PerkinElmer) with a 2 s exposure time per plate. Compound dose-response curves were normalized to DMSO and empty well controls on each plate. Quantitative drug activity data from dose-response curves was determined utilizing area Under the Curve (AUC) and Z-transformed AUC (Z-AUC, a mean-centering transformation applied to each individual cell-line screened).
A general note: ATP-based viability assays read luminescence as a measure of living cells.
For the molecule `CC[C@H]1CN2CCc3cc(OC)c(OC)cc3[C@@H]2C[C@@H]1C[C@H]1NCCc2cc(OC)c(OC)cc21`, the Potency is 0.332 µM (active).
For the molecule `C[C@@H]1O[C@@H](O[C@@H]2\C=C/C=C\C=C/C=C\C[C@H](C)OC(=O)/C=C\[C@H]3O[C@@H]3C[C@H](O)C[C@]3(O)C[C@@H](O)[C@@H](C(=O)O)[C@H](C2)O3)[C@H](O)[C@H](N)[C@@H]1O`, the “viability (% of control)” value is 96.6%.
`N#Cc1c(C2CCNCC2)cc(-c2c(O)cccc2OCC2CC2)nc1N`: the Potency is 23.5 µM (active).
`C[C@@H](c1ncncc1F)[C@](O)(Cn1cncn1)c1ccc(F)cc1F`: the “viability (% of control)” value is 107%.
Still for that read-out and setting: then `CC(C[N+](C)(C)C)OC(N)=O` (stereo not given), with 108%.
Consider `O=c1[nH]cnc2[nH]ncc12`, for which the Potency is 0.0013 µM (active).
Still for that read-out and setting: then `COCCN1CCN(Cc2ccc(-c3n[nH]c4c3C(=O)c3c(NC(=O)NN5CCOCC5)cccc3-4)cc2)CC1`, with 0.166 µM (active).
On to `c1ccc(-c2oc3ncnc(NC[C@@H]4CCCO4)c3c2-c2ccccc2)cc1`, for which the “viability (% of control)” value is 57.4%.
Same read-out and setting: then `C[C@](Cc1c[nH]c2ccccc12)(NC(=O)OC1C2CC3CC(C2)CC1C3)C(=O)NC[C@H](NC(=O)CCC(=O)O)c1ccccc1` (stereo not given in full), with 117%; and `CC(=O)NC(CS)C(=O)O` (stereo not given), with 96.2%.
Take `COc1ccc(-c2cc3c(C)nc(N)nc3n(C3CCC(OCCO)CC3)c2=O)cn1` (stereo not given): the Potency is 0.59 µM (active).
For the molecule `Cc1cnc(C(=O)O)c[n+]1[O-]`, the “viability (% of control)” value was 110%.
The same measure, in the same setting: next, `CC(C)(Oc1ccc(C2CC2(Cl)Cl)cc1)C(=O)O` (stereo not given): 98.7%.
The same measure, in the same setting: next, `CCCc1cc(=O)[nH]c(=S)[nH]1`: 101%.
As for `O=C(CCCCCCC(=O)Nc1cccnc1)NO`, the Potency was 4.68 µM (active).
Still for that read-out and setting: next, `CC(C)c1ccc2c(c1)c(SC(C)(C)C)c(CC(C)(C)C(=O)O)n2Cc1ccc(Cl)cc1`: 23.5 µM (active).
Turning to `O=C(O)CCCCCC(=O)NN=C1CCCC1`, the “viability (% of control)” value is 105%.
On to `O=C(Nc1cccc(Cl)c1)Nc1ncc(CCNc2ncnc3ccsc23)s1`, for which the “viability (% of control)” value was 29.5%.
For the molecule `C[C@H](NC(=O)Cc1cc(F)cc(F)c1)C(=O)N[C@H](C(=O)OC(C)(C)C)c1ccccc1`, the “viability (% of control)” value was 99.8%.
As for `CCCOc1ccc(CCc2nc3cc(-c4c(C)noc4C)ccc3n2CCN2CCOCC2)cc1`, the Potency was 14.8 µM (active).
The same measure, in the same setting: next, `Cc1cc(Nc2cc(NC(=O)c3c(Cl)cccc3Cl)ccn2)nc(N)n1`: 0.296 µM (active); `CNCCCC12CCC(c3ccccc31)c1ccccc12`: 23.5 µM (active).
For `CCN(CC)CCn1c(=O)c(Cc2ccc(OC)cc2)nc2ccccc21`, the “viability (% of control)” value is 98.3%.
In the case of `C[C@]12CC[C@@H]3c4ccc(O)cc4CC[C@H]3[C@@H]1CC[C@@H]2O`, the Potency was 20.9 µM (active).
Same read-out and setting: next, `CCc1ccc(C(=O)Nc2cc(CN3CCN(C)CC3)cc(C(F)(F)F)c2)cc1C#Cc1cnc2ccnn2c1`: 1.86 µM (active).
Regarding `CCOC(=O)c1ncn2c1CN(C)C(=O)c1cc(F)ccc1-2`, the “viability (% of control)” value is 98%.
For the molecule `COc1cc2ncnc(Oc3cccc(NC(=O)Nc4cc(C(C)(C)C(F)(F)F)on4)c3)c2cc1OC`, the Potency is 0.209 µM (active).
As for `Nc1nc2c(c(=O)[nH]1)N(C=O)[C@H](CNc1ccc(C(=O)N[C@@H](CCC(=O)O)C(=O)O)cc1)CN2`, the “viability (% of control)” value was 101%.
Still for that read-out and setting: then `NCCCC(N)(C(=O)O)C(F)F` (stereo not given), with 109%.
`CC1=C[C@@H]2[C@@H]([C@@H](O)C[C@@]3(C)[C@H]2C[C@@H](C)[C@]3(O)C(=O)CO)[C@@]2(C)Cc3cnn(-c4ccccc4)c3C=C12`: the Potency was 18.6 µM (active).
Regarding `CC(C)NCC(O)COc1ccc(CCOCC2CC2)cc1` (stereo not given), the “viability (% of control)” value was 109%.
On the same count and under the same terms, next, `C[C@@]1(c2cc(-c3cncnc3)c(F)cc2F)CCSC(N)=N1`: 95.8%; `CC[C@H](NC(=O)[C@H](CS(=O)(=O)CC1CC1)N[C@@H](c1ccc(F)cc1)C(F)(F)F)C(=O)C(=O)NC1CC1`: 93.6%.
For the molecule `NC1(C(=O)N[C@@H](CCO)c2ccc(Cl)cc2)CCN(c2ncnc3[nH]ccc23)CC1`, the Potency was 10.5 µM (active).
On to `CC(C)(C)NC(=O)[C@H]1CC[C@H]2[C@@H]3CC[C@H]4NC(=O)C=C[C@]4(C)[C@H]3CC[C@]12C`, for which the “viability (% of control)” value is 88.9%.
For `Cc1nc(N)sc1-c1ccnc(Nc2ccc(N3CCOCC3)cc2)n1`, the Potency is 2.35 µM (active).
Regarding `N[C@@H](Cc1ccc(O)c(O)c1)C(=O)O`, the “viability (% of control)” value was 107%.
Still for that read-out and setting: next, `Cn1ccc2cc3c(cc21)CCN3C(=O)Nc1cccnc1`: 104%; `CCCCN(CCCC)C(=O)CN1C[C@H](c2ccc3c(c2)OCO3)[C@@H](C(=O)O)[C@@H]1c1ccc(OC)cc1`: 101%; `COc1cc(F)c(C(C)C)cc1-c1ccc(C(F)(F)F)cc1CN1C(=O)O[C@H](c2cc(C(F)(F)F)cc(C(F)(F)F)c2)[C@@H]1C`: 90.3%.
